Screening results: PubChem, Johns Hopkins Ion Channel Center
KCNQ2 block = rat KCNQ2 potassium channel inhibitors, primary screen, cell-based, CHO-K1, FluxOR thallium flux, B-score; 310,000 tested, 1.1% active; 20 min; stronger effect = lower value; B-score at 10 µM;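 active = fluorescence ratio B-score at most minus 3 library SDs, with starting brightness B-score within 2 library SDs, cut at about -5.5 in these data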
KCNQ2 enhance = potentiators of rat KCNQ2 potassium channel | CHO-K1 KCNQ2, FluxOR thallium flux fluorescence; stronger effect = higher value | B-score at 10 µM | 310,000 tested, 0.54% active | AID 2239, 2010;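 active = fluorescence ratio B-score at least 3 SD of library B-scores, with initial fluorescence B-score within 3 of them, cut at about 5.3 in these data; same plate scores as AID 2156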;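 note: B-score of peak minus minimum over baseline fluorescence ratio after K+ and Tl+ stimulus; positive B-score means potentiation of KCNQ2 with more thallium influx and brighter signal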
Kir21 confirm = mouse Kir2.1 channel blockers, retest, confirmation, cell-based, FluxOR thallium flux, duplicate | shares compounds with KCNQ2 enhance | Kir2.1-expressing cells, FluxOR thallium flux fluorescence; stronger effect = lower value | Tl flux remaining, % of negative control (stronger effect = lower value), % at 10 µM | 2,300 tested, 41% active | AID 2032, 2009;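 active = Primary-screen hit whose thallium flux fell at least 3 control SD below untreated wells in both duplicates, with normal baseline fluorescence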;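 note: 0% = blank wells without stimulus and 100% = stimulated no-compound controls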
HEK293 ctr = counter-screen for Kir2.1 inhibitors: effect in parental HEK293 cells | shares compounds with KCNQ2 enhance | FluxOR thallium flux fluorescence; 0% = unstimulated blank wells | FluxOR signal as % of negative control (100 = no effect), % at 10 µM | 2,300 tested, 19% active | AID 2105;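 active = dye signal at least 3 control SD above or below untreated wells in both duplicates, raw fluorescence within 3, either direction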;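 note: percent is based on the flux ratio of peak minus minimum fluorescence over baseline F0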
CHO-K1 Tl ctr = nonspecific thallium flux increase in parental CHO-K1, confirmation, counter-screen for KCNQ2 potentiator project, cell-based, FluxOR thallium flux, duplicate | shares compounds with KCNQ2 enhance | parental CHO-K1 cells, FluxOR thallium flux fluorescence; zero = vehicle mean+3SD, 100% = vehicle-minus-blank window | activity increase over 3SD of controls, % at 10 µM | 1,200 tested, 43% active | AID 2282, 2010;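 active = signal rise of at least 3 SD above the untreated control mean, in both duplicate wells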;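 note: counter screen of KCNQ2 potentiator hits so any rise reflects channel-independent effects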
KCNQ1 pot spec = human KCNQ1 channel potentiation off-target, confirmation, selectivity assay for KCNQ2 potentiator project, cell-based, CHO, FluxOR thallium flux | shares compounds with KCNQ2 enhance | CHO KCNQ1 stable, FluxOR thallium flux fluorescence; beyond 3SD, as % of vehicle-control signal | activation over 3SD threshold, % at 10 µM | 1,200 tested, 28% active | AID 2283, 2010;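 active = fluorescence ratio rise of at least 3 SD of vehicle wells above their mean, in both replicate wells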;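 note: 0% = vehicle mean plus 3 SD and 100% = vehicle minus unstimulated blank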
Target sequence (P51787 whole entry, looked up): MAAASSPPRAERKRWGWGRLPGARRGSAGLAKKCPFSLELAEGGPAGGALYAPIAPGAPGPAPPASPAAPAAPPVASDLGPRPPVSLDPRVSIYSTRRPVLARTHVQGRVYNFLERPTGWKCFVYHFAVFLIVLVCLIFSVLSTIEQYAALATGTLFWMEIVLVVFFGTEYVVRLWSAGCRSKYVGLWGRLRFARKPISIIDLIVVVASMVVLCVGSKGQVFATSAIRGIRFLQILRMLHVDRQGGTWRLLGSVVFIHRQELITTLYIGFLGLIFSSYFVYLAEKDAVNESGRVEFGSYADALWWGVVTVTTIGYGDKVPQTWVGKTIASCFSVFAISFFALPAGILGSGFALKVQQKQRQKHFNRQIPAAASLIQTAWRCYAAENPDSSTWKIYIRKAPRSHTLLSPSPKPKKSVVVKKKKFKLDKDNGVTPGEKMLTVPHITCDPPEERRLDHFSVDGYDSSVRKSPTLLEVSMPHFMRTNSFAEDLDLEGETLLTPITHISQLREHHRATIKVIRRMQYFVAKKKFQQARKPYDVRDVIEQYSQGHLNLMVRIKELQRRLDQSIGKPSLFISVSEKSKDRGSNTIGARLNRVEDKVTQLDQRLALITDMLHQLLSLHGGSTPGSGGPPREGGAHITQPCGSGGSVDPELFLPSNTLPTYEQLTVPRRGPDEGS
KCNQ2 pot conf = rat KCNQ2 channel potentiators, confirmation, cell-based, CHO, FluxOR thallium flux, duplicate; CHO-KCNQ2 cells, FluxOR thallium flux fluorescence; shares compounds with KCNQ2 enhance; potentiation, less the hit threshold, % at 10 µM; 1,200 tested, 68% active; AID 2287, 2010;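 active = fluorescence ratio rising 3 SD or more over the vehicle control mean in both replicates, plus primary screen hit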;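 note: peak minus minimum thallium fluorescence divided by baseline after K/Tl stimulus; 0% = vehicle mean plus 3 SD and 100% = vehicle minus unstimulated blank difference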
Kir21 spec = mouse Kir2.1 channel activation off-target, confirmation, selectivity assay for KCNQ2 potentiator project, cell-based, HEK293, FluxOR thallium flux; shares compounds with KCNQ2 enhance; HEK293 Kir2.1, FluxOR thallium flux fluorescence; activity over 3SD threshold, % at 10 µM; 1,200 tested, 2% active;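 active = fluorescence ratio rise of at least 3 SD above the vehicle-control mean, seen in both replicates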;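 note: 0% = vehicle mean plus 3 SD and 100% = vehicle minus no-stimulus blank window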
KCNQ2 W236L MoA = potentiators of retigabine-insensitive KCNQ2 W236L, mechanism study for KCNQ2 potentiator project, cell-based, rat KCNQ2 W236L, CHO, automated patch clamp. automated patch clamp current. AID 2558, 2010. current increase over 3SD of negative controls (%), stronger effect = higher value, % at 25 µM. shares compounds with KCNQ2 enhance. 940 tested, 10% active;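 active = current increase at least 3 SD of the untreated controls above them in both duplicate recordings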
An asterisk follows results filed as active. Most compounds without a hit are left out; they make up all but 1.6% or so of the library.

For CCOC(=O)C(C(=O)OCC)C(C(=O)OCC)N1CCOCC1 (stereo not given) the results were KCNQ2 block inactive, KCNQ2 enhance 15*, CHO-K1 Tl ctr -7, KCNQ1 pot spec 24*, KCNQ2 pot conf 35*, Kir21 spec -56 and KCNQ2 W236L MoA inactive.
O=C(Oc1cccc(OC(=O)c2ccco2)c1)c1ccco1 was read as KCNQ2 block inactive, KCNQ2 enhance 0.44, Kir21 confirm 51%* and HEK293 ctr inactive.
Brc1ccc(C2NCCS2)cc1 (stereo not given) was read as KCNQ2 block inactive.
`CC1=NN(c2ccc(Br)cc2)C(=O)/C1=C/c1ccc(-c2ccccc2C(=O)O)o1` gave KCNQ2 block inactive, KCNQ2 enhance 7.1*, Kir21 confirm inactive, HEK293 ctr inactive, CHO-K1 Tl ctr -12, KCNQ1 pot spec 14*, KCNQ2 pot conf 19*, Kir21 spec -33 and KCNQ2 W236L MoA inactive.
`O=C(Nc1ccc(F)cc1)Nc1ccccc1F` gave KCNQ2 block inactive and KCNQ2 enhance 3.2.
COc1ccc(C(CNC(=O)C(CC(C)C)NS(=O)(=O)c2ccc(C)cc2)N2CCOCC2)cc1 (stereo not given) was read as KCNQ2 block inactive and KCNQ2 enhance 0.56.
For CSC(=S)N/N=C/c1ccc(Br)cc1 the results were KCNQ2 block inactive, KCNQ2 enhance 7.1*, Kir21 confirm inactive, HEK293 ctr 254%*, CHO-K1 Tl ctr -4, KCNQ1 pot spec 39*, KCNQ2 pot conf -7 and Kir21 spec -23.
Cc1nc(N)nc(N)c1CCCc1ccc(Cl)c(Cl)c1 was read as KCNQ2 block inactive, Kir21 confirm 37%* and HEK293 ctr 68%*.
`CC(Sc1nnc(-c2ccc(Cl)cc2Cl)n1Cc1ccccc1)C(=O)Nc1nccs1` (stereo not given) gave KCNQ2 block inactive.
For Cc1ccc(-c2csc(NC(=O)c3cc([N+](=O)[O-])ccc3N3CCOCC3)n2)cc1 the results were KCNQ2 block inactive.
For CCOC(=O)C1=C(Cn2cnc3ccccc32)NC(=O)NC1c1cc(C)ccc1C (stereo not given) the results were KCNQ2 block inactive, KCNQ2 enhance 6.6*, Kir21 confirm inactive, HEK293 ctr 52%*, CHO-K1 Tl ctr -10, KCNQ1 pot spec -15, KCNQ2 pot conf -8, Kir21 spec -39 and KCNQ2 W236L MoA inactive.
CCN(/C=N/c1sc2c(c1C#N)CCCCC2)CC was read as KCNQ2 block inactive.
Screening Cc1ccc(NC(=O)CCSc2nnnn2-c2ccc3c(c2)OCO3)cc1C returned KCNQ2 block inactive and KCNQ2 enhance 0.39.
Screening CCCn1c(=N)n(CC(O)COc2ccc(C)cc2)c2ccccc21 (stereo not given) returned KCNQ2 block inactive and KCNQ2 enhance 1.5.
`Cc1ccc(C2CC(=O)NC(SCc3ccccc3)=C2C#N)o1` (stereo not given) gave KCNQ2 block inactive, Kir21 confirm 44%* and HEK293 ctr inactive.
Screening COc1ccc(-n2c(-c3ccc(Br)cc3)c[n+]3c2CCc2ccccc2-3)cc1 returned KCNQ2 block inactive, Kir21 confirm 60%* and HEK293 ctr 74%*.
`Cc1ccc(NS(=O)(=O)c2cccc(C(=O)NCC(c3ccc(F)cc3)N3CCOCC3)c2)cc1` (stereo not given) gave KCNQ2 block inactive.
Screening O=C(c1cc([N+](=O)[O-])ccc1N1CCOCC1)N1CCN(S(=O)(=O)c2cc(Cl)ccc2Cl)CC1 returned KCNQ2 block inactive and KCNQ2 enhance 0.8.
O=S(=O)(Nc1ccc(Cl)cn1)c1cccs1 was read as KCNQ2 block inactive and KCNQ2 enhance 2.2.
`Oc1c(Cl)cc(Cl)cc1/C=N/c1nccs1` gave KCNQ2 block inactive, KCNQ2 enhance 9.1*, Kir21 confirm inactive, HEK293 ctr inactive, CHO-K1 Tl ctr -18, KCNQ1 pot spec 126*, KCNQ2 pot conf 34*, Kir21 spec -22 and KCNQ2 W236L MoA 14%*.
`CC(=O)c1c(C)oc2ccc(NS(=O)(=O)c3ccc(C)cc3)cc12` gave KCNQ2 block inactive and KCNQ2 enhance 0.34.
Screening CC(C)Cn1cc(C(=O)N2CCOCC2)c2c3ccccc3n(C)c2c1=O returned KCNQ2 block inactive.
COCC(=O)NC(c1ccccc1)c1ccccc1 was read as KCNQ2 block inactive, KCNQ2 enhance 8*, Kir21 confirm inactive, HEK293 ctr inactive, CHO-K1 Tl ctr -19, KCNQ1 pot spec -33, KCNQ2 pot conf -15 and Kir21 spec -36.
Screening Cc1c(C(=O)NC2CCN(Cc3ccccc3)C2)oc2c(Cl)cccc12 (stereo not given) returned KCNQ2 block inactive, Kir21 confirm inactive and HEK293 ctr inactive.
`O=C(NCc1ccc(Cl)cc1Cl)C1CC(=O)N(Cc2ccccc2)C1` (stereo not given) gave KCNQ2 block inactive and KCNQ2 enhance 2.2.
Screening CCC(C)(C)NC(=O)CN(C(=O)CCC(=O)Nc1nccs1)c1ccc2c(c1)OCCO2 returned KCNQ2 block inactive and KCNQ2 enhance 0.02.
For Cc1ccc(-c2ccc(/C=N/NC(=O)Cc3nnc(N)s3)o2)cc1Cl the results were KCNQ2 block inactive.
Cc1ccc(C(=O)NC2(O)C(=O)c3ccccc3C2=O)cc1C was read as KCNQ2 block inactive, KCNQ2 enhance 5.7*, Kir21 confirm inactive, HEK293 ctr inactive, CHO-K1 Tl ctr -25, KCNQ1 pot spec -13, KCNQ2 pot conf -6, Kir21 spec -36 and KCNQ2 W236L MoA 22%*.
